DAX1 inh-1 = blocks DAX1 repression of SF-1 activated StAR promoter; AID 652010; 370,000 compounds, 1.1% hits; HEK293T StAR-luciferase reporter, SF-1/DAX-1 repression relief; inhibition, % at 6.8 µM;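 active means inhibition above the mean over all tested compounds plus 3 SD, cut at about 3.6% in these data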;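 further: 0% = DAX-1 cells with DMSO and 100% = cells lacking DAX-1 with DMSO; higher inhibition means more luminescence from relief of DAX-1 repression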
hcDAF12 agonist = activators of H. contortus DAF-12 nuclear receptor. HEK293 hcDAF-12 lit1-tk-luc reporter, luminescence; 0% DMSO, 100% Δ7-dafachronic acid. activation, % at 6.8 µM. 370,000 compounds, 1.4% hits;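 active means activation above the mean of all tested compounds plus 3 SD, cut at about 5.5% in these data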;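 further: 100% = response to 3 µM Δ7-dafachronic acid high control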
DAX1 inh-2 = inhibits human nuclear receptor DAX1. P51843. HEK293 Gal4-DAX1 luciferase reporter, luminescence. inhibition, % at 6.75 µM. 340,000 compounds, 0.99% hits. AID 504766;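 active means inhibition above the mean over all tested compounds plus 3 SD, cut at about 4.2% in these data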;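 further: 0% = DAX1-transfected cells with DMSO and 100% = empty-vector control cells with DMSO; inhibition shows as a rise in luminescence from relieved DAX1 repression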
ssDAF12 agonist = S. stercoralis DAF-12 activation, primary screen | AID 652126 | activation, % at 6.8 µM | HEK293 ssDAF-12/GRIP1 lit1-tk-luc reporter, luminescence; % of 3 µM dafachronic acid response | 370,000 compounds, 1% hits;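 active means activation above the mean over all tested compounds plus 3 SD, cut at about 0.9% in these data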;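 further: 0% = DMSO-only wells and 100% = 3 µM delta7-dafachronic acid wells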
hgDAF12 agonist = agonists of H. glycines DAF-12 nuclear receptor; activation, % at 6.8 µM; 370,000 compounds, 1.8% hits; HEK293 GAL4-hgDAF12 UAS-luciferase reporter, agonist luminescence; normalized to butyrate control;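 active means activation above a cutoff set at the mean of all screened compounds plus 3 SD, cut at about 10% in these data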;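 further: 0% = DMSO wells and 100% = sodium butyrate wells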
DAX1 inh confirm = confirmation of human DAX1 (NR0B1) inhibitors; shares compounds with DAX1 inh-1; HEK293T StAR-promoter luciferase reporter, SF-1/DAX-1 repression; inhibition, % at 6.8 µM; 2,400 compounds, 87% hits;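 active means inhibition above the average of every tested compound plus 3 SD, cut at about 3.8% in these data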;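 further: 0% = DAX-1 cells with DMSO and 100% = no DAX-1 control cells with DMSO; active compounds raise luminescence by relieving repression of the StAR reporter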
Target sequence (P51843 whole entry, looked up): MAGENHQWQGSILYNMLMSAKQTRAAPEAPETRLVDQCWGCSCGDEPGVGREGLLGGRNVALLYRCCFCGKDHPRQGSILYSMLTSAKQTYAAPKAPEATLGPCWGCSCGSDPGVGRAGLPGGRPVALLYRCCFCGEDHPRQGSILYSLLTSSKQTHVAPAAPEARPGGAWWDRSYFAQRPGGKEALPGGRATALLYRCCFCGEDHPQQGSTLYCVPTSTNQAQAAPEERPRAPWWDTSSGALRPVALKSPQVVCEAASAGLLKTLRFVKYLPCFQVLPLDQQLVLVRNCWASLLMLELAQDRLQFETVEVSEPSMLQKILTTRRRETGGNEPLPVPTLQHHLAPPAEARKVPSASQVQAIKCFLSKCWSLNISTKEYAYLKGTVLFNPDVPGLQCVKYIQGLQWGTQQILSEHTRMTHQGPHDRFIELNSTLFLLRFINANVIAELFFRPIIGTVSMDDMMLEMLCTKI
SF1 AF2mut Luc = nonselective inhibitor or artifact in SF-1 mutant DAX1 counter-screen; HEK293 StAR-luciferase, SF-1 AF2 mutant, luminescence; inhibition, % at 6.8 µM; AID 652136; shares compounds with DAX1 inh-1; 2,400 compounds, 78% hits;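 active means inhibition above the mean of all tested compounds plus 3 SD, cut at about 3% in these data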;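 further: 0% = DAX-1 transfected cells with DMSO and 100% = cells without DAX-1 with DMSO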
Active calls of the source: *; . = not tested or not shown. A selection: hits, their analogues and other compounds. The true share with any hit is near 4.1%.

SMILES	DAX1 inh-1	hcDAF12 agonist	DAX1 inh-2	ssDAF12 agonist	hgDAF12 agonist	DAX1 inh confirm	SF1 AF2mut Luc
CCCCOCCCNC(=O)C[C@@H]1C(=O)N(Cc2ccc(OC)cc2)C2=CCN(C(=O)OC(C)(C)C)C[C@]21C(=O)OCC	-1	-3	.	-2	0	.	.
C[C@H](CO)N1C[C@H](C)[C@H](CN(C)C(=O)Nc2ccc3c(c2)OCO3)OCc2cnnn2CCCC1=O	-1	1	.	-1	0	.	.
COc1ccc(-n2c(=O)c(NC(=O)c3ccccc3)c3n(c2=S)CCCCC3)cc1	4.9*	-2	1	-1	0	0	0
C[C@@H]1CN([C@H](C)CO)C(=O)CCCn2cc(nn2)CO[C@H]1CN(C)S(=O)(=O)c1cn(C)cn1	1	1	.	0	0	.	.
CCCCNC(=O)C[C@@H]1C[C@@]2(C(=O)OCC)CCCC=C2N(CCc2ccc(OC)c(OC)c2)C1=O	5.2*	-1	.	-2	-2	1	-1
CC(C)(C)c1ccc(C(=O)NC(=S)NNC(=O)COc2ccccc2)cc1	12*	2	1	0	11*	2	2
COc1ccc(C(=O)C[n+]2cn(C(F)F)c3ccccc32)c(F)c1	7.3*	3	1	0	9	2	3.9*
CN(C)c1ccc(-c2csc(C(O)c3ccc(F)cc3)n2)cc1 (centres undefined)	3	4	.	0	9	.	.
O=C(NC1CCCCN(Cc2ccc(Cl)cc2)C1=O)c1ccccc1 (centres undefined)	-1	-1	.	-1	2	.	.
CCOC(=O)[C@]12CCCC=C1N(Cc1ccco1)C(=O)[C@H](CC(=O)NCc1ccccc1)C2	4.7*	1	.	-1	3	1	3
COC(=O)[C@@]12C[C@@H](CC(=O)NCc3ccc(C)o3)C(=O)N(CCc3ccc(OC)c(OC)c3)C1=CCC(C)(C)C2	5.8*	0	.	-1	0	2	1
Cc1ccc(CNC[C@@]23CO[C@H](c4ccc(Cl)cc4)N2[C@@H](c2ccc(Cl)cc2)SC3)o1	0	-3	.	-1	-1	.	.
COc1ccc(CN2C[C@H](COCc3ccccc3)Oc3cccc(F)c3S2(=O)=O)cc1	-1	-1	.	-1	2	.	.
CCOc1ccc(C(=O)COC(=O)c2nc3nccc(C)n3n2)cc1	4.9*	1	0	-1	0	3	2
Cc1cccc2cc3ccccc3nc12	0	0	0	-2	2	.	.
Cc1ccc(NC(=O)c2ccc(-c3cc(Cl)ccc3Cl)o2)c(C)c1	5.9*	0	.	0	0	3	1
CC(C)(C)c1ccc(S(=O)(=O)N2CCC(C(=O)N3CCN(C4CCCCC4)CC3)CC2)cc1	-1	-1	.	-1	2	.	.
CCC[C@H]1[C@@H](NCc2ccccc2)CC[C@@]23CCCN2C(=O)CCC[C@@H]13	.	-2	.	-2	2	.	.
Cc1n[nH]c(C)c1NC(=O)CN1CCN(S(=O)(=O)c2ccc(C(F)(F)F)cc2)CC1	4.6*	0	-1	-1	-1	1	5.2*
COc1ccc(-c2nnc(SCC(=O)c3ccc(C)o3)o2)cc1	0	0	1	-1	0	.	.
Cc1ccc2nc(N(CCCN(C)C)C(=O)c3ccc4ncsc4c3)sc2c1	6.4*	3	0	-1	7	11*	7.8*
O=S1(=O)c2ccc(Br)cc2OC[C@H](Cc2ccccc2)N1Cc1cn(Cc2ccc(F)cc2)nn1	1	3	.	-1	5	.	.
OC[C@@H]1CC[C@@H](Cc2ccc(-c3ccccc3)cc2)O1	5.6*	4	2	0	10	6.7*	4.8*
Cc1ccc(Cc2cnc(NC(=O)c3ccco3)s2)cc1	6.6*	5.9*	0	1	13*	16*	5.2*
O=C(Nc1ccc(Cl)cc1)Nc1ccccc1C(=O)O	5.3*	4	-2	0	10	9.0*	4.0*
SMILES	DAX1 inh-1	hcDAF12 agonist	DAX1 inh-2	ssDAF12 agonist	hgDAF12 agonist	DAX1 inh confirm	SF1 AF2mut Luc
O=C(NNC(=S)Nc1ccc(F)cc1F)c1ccco1	2	-1	0	0	5	.	.
CCCn1c(C)cc(C(=O)COC(=O)c2cc(=O)[nH]c3ccccc23)c1C	5.4*	6.5*	-1	1	11*	9.3*	3.1*
CC(C)=CCC/C(C)=C/CNCC(=O)N1c2ccccc2[C@]2(C)C[C@@H]3C(=O)N(C/C=C(\C)CCC=C(C)C)CC(=O)N3[C@H]12	1	0	.	0	-1	.	.
O=C(OCC#CCSc1nnc(-c2cccs2)o1)c1ccc(F)cc1	.	1	.	-1	0	.	.
O=S1(=O)CC(N2CCN(CC3CC3)CC2)CN1Cc1ccc(F)cc1 (centres undefined)	5.9*	2	.	-1	0	3	-1
CCN1CCN(Cc2ccc(NC(=O)Nc3ccccc3Cl)cc2)CC1	5.4*	3	4.6*	0	11*	11*	8.6*
CCN(CC)c1ccc(C(=O)NNC(=O)c2cccn2C)cc1	5.1*	2	4.7*	1	11*	6.1*	5.5*
O=C(N[C@H](C(=O)N1CCC[C@H]1C(=O)NCc1ccccc1)c1ccccc1)c1ccccc1	-1	0	.	-1	1	.	.
Cc1cc(NC(=O)c2ccco2)sc1C	4.5*	5.7*	1	1	7	6.4*	4.5*
O=S1(=O)CC(N2CC=CC2)CN1Cc1cn(Cc2ccc(F)cc2)nn1 (centres undefined)	5.2*	0	.	-1	-2	2	1
Cc1ccc(C(=O)NNC(=S)NC(=O)COc2ccccc2)cc1	0	-1	0	-1	1	.	.
COC(=O)Nc1nc2ccc(C(=O)c3cccs3)cc2[nH]1	8.7*	-1	0	0	-1	49*	-4
CC(=O)c1cccc(NC(=O)/C(=C\c2ccco2)NC(=O)c2ccco2)c1	4.9*	-1	1	-1	0	1	1
Cc1ccnc2nc(C(=O)OCCOc3ccc(Cl)cc3)nn12	0	0	0	-1	4	.	.
COC(=O)CC#C[C@@H](C)[C@H](NS(=O)(=O)c1ccc(C)cc1)C(C)(C)C	0	-2	.	-1	-1	.	.
CC(C)CNc1ccc2c(c1)OC[C@@H](CC(C)C)NS2(=O)=O	1	-1	.	-1	-1	.	.
O=C(Nc1ccc(Cl)cc1)Nc1ccccc1C(=O)N1CCCC1	-1	0	.	-1	4	.	.
Nc1c(C(=O)C2CC2)sc2nc3c(cc12)CCC3	4.7*	4	3	0	11*	9.8*	10.0*
Cc1cc(N2CCN(CC(C)(C)O)C[C@@H]2C)ccc1N1CCN(Cc2ccccc2)[C@H](C)C1	0	-2	.	-1	-2	.	.

Assay outcomes as filed in PubChem.
